PubChem BioAssay AID720704 (The Scripps Research Institute Molecular Screening Center, 2013)
About 660 (0.18%) of roughly 370,000 compounds were called active. The list comes from a sample in which actives are over-represented; it also holds similar structures and randomly drawn compounds. A number with no mark means an inactive call. No stated cut-off is given here; in the data, active means inhibition above about 11%; inactive means the rest.

Molecular target: 1-phosphatidylinositol 4,5-bisphosphate phosphodiesterase beta-3 (Homo sapiens) (UniProt Q01970)
Sequence (Q01970 whole entry, looked up): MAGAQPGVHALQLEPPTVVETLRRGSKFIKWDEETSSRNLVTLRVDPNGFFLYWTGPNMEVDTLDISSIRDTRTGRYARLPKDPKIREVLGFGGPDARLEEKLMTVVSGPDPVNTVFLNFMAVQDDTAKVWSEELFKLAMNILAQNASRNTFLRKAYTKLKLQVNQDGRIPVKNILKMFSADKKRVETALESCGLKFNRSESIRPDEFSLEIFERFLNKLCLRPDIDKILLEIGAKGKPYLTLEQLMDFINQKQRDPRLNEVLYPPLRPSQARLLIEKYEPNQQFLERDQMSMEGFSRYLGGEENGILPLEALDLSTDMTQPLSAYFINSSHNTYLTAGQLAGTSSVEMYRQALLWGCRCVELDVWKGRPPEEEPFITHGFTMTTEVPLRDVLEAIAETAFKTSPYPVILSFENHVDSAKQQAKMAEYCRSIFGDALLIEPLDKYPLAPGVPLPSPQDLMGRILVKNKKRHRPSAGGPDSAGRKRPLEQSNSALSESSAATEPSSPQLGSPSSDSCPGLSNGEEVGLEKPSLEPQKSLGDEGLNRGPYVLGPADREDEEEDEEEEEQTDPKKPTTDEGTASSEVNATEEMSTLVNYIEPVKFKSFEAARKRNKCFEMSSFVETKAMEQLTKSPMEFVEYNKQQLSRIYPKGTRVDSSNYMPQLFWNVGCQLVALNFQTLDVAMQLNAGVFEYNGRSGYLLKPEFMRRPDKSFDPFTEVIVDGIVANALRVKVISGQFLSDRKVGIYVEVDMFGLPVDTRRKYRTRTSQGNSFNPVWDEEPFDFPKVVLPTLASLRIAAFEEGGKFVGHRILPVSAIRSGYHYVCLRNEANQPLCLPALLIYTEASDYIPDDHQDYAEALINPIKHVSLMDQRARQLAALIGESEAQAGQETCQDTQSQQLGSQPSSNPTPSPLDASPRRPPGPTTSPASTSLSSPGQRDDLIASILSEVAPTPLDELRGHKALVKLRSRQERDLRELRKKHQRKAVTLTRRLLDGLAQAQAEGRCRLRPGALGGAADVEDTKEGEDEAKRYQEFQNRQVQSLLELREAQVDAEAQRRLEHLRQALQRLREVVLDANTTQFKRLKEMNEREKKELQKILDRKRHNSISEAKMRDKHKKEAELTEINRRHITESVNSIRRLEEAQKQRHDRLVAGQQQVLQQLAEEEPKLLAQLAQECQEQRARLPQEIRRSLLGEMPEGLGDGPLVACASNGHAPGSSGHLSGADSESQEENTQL
Assay: human PLC-beta3 inhibitors, primary screen, biochemical, fluorescence (AID 720704);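 further: 0% = median of compound wells on plate and 100% = full blocker control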
Conditions: Purified PLC-beta3, fluorogenic substrate, at 12.2 µM, stronger effect = higher value

Compared with `Cc1ccc(S(=O)(=O)N2CCC(C(=O)N[C@@H](C)C(=O)NCc3ccco3)CC2)cc1`, `CC1CCN(S(=O)(=O)c2ccc(S(=O)(=O)NCc3cccnc3)cc2)CC1` is lower in inhibition: 0.13% for the first, -6.19% for the second.

First: CC(=O)n1cc([C@H]2C=C(C(=O)N3CCOCC3)O[C@@H](OCc3ccc(CO)cc3)C2)c2ccccc21
Second: CC1=C(C(=O)N2CCOCC2)CC(CC(=O)NCc2cccc3ccccc23)C(=O)N1CCC1=CCCCC1 (stereo not given)
The inhibition of the first is lower: -5.02% for the first, 3.78% for the second.

Going from `COC(=O)c1ccccc1-n1cc(COC(=O)NCCc2ccccc2)nn1` to `COc1ccc(NC(=O)C[C@H]2C(=O)N(CCc3ccccc3)C[C@@H]2C)cc1`, the inhibition rises from -1.19% to 4.39%.

First: CC(=O)NC(Cc1ccc(F)c(F)c1)C(=O)NC1CCN(C(=O)c2ccc(C)cc2)CC1 (stereo not given)
Second: COc1ccc(CC(NC(C)=O)C(=O)NC2CCN(C(=O)c3ccc(OC)c(OC)c3)CC2)cc1OC (stereo not given)
The inhibition of the first is lower: -5.45% for the first, 2.51% for the second.

Going from `O=C(NCc1ccccc1Cl)C(=O)NCC1CCCN1S(=O)(=O)c1cccs1` (stereo not given) to `O=C(c1ccccc1Cl)N(Cc1ccccc1F)N1C(=O)CCCC1=O`, the inhibition rises from -11.5% to -3.35%.

Compared with `CC1=C(C)C(=O)OC(C(C)C2CCC3C4CC=C5CC(OC6OC(COC7OC(CO)C(O)C(O)C7O)C(O)C(O)C6O)CC(O)C5(C)C4CCC23C)C1` (stereo not given), `CCO[C@@H]1OC(C(=O)NC2CC2)=C[C@H](C)[C@H]1CCCO` is lower in inhibition: 4.96% for the first, 1.08% for the second.

Compared with `Cc1nnc(SC(C)C(=O)Nc2ccc(S(=O)(=O)NC3CCCCC3)cc2)s1` (stereo not given), `CC(C)CCN(C(=O)c1csnn1)C(C(=O)NC1CCCC1)c1ccccc1` (stereo not given) is lower in inhibition: 4.91% for the first, -3.64% for the second.

Compared with `COc1ccc(OC)c(NC(=O)CSc2nc3cccnc3n2C)c1`, `COc1ccc(C)cc1NC(=O)CSc1nnc(CC(=O)Nc2ccccc2F)n1C` is lower in inhibition: 6.47% for the first, -4.5% for the second.

Compared with `CSCCC(NC(=O)c1cc([N+](=O)[O-])cc([N+](=O)[O-])c1)c1nc2ccccc2[nH]1` (stereo not given), `O=C(COC(=O)c1ncc(Cl)c(Cl)c1Cl)NNC(=O)c1ccccc1` is lower in inhibition: -1.97% for the first, -12.2% for the second.

Compared with `O=C(CSc1nc2ccccc2o1)N1CCN(c2ccc(Cl)cc2)CC1`, `O=C(CSc1nc2ccccc2o1)N1c2ccccc2Sc2ccc(Cl)cc21` is lower in inhibition: -0.03% for the first, -0.49% for the second.

First: O=C1CCC(C(=O)N2CCC(O)(c3ccccc3)CC2)CN1CCc1ccccc1 (stereo not given)
Second: CC1(C)CN(CCc2ccccc2)C(=O)[C@H]1CC(=O)Nc1ccc(Br)cc1
The inhibition of the first is lower: -8.61% for the first, 1.65% for the second.

Compared with `CCC(=O)c1ccc(N2CCN(C(=O)c3cc([N+](=O)[O-])ccc3F)CC2)c(F)c1`, `Nc1ccn(CC(=O)N2CCN(c3ccccn3)CC2)c(=O)n1` is higher in inhibition: -2.14% for the first, -1.87% for the second.

Going from `NC(=O)c1nnsc1-c1ccc(-c2snnc2C(N)=O)cc1` to `Cc1nnc(SCc2nc3ccccc3nc2C)s1`, the inhibition rises from -6.22% to 2.42%.

Compared with `Cc1ccc(-c2nc(CS(=O)(=O)CC(=O)NCc3ccc4c(c3)OCO4)c(C)o2)cc1`, `Cc1ccc(C)c(NC(=O)c2ccc(OC(=O)c3ccco3)cc2)c1` is higher in inhibition: -6.63% for the first, -2.18% for the second.

First: Cc1cc(Cl)ccc1OCCCC(=O)Nc1cccc(-n2cnnn2)c1
Second: CN1C(CC(=O)Nc2ccc(Br)cc2)c2ccccc2CC1(C)C (stereo not given)
The inhibition of the first is lower: -7.06% for the first, -1.47% for the second.

First: C/C(CC(O)(/C=N/O)c1ccccc1)=N\O (stereo not given)
Second: CCN1CN(Cc2ccccc2)CNC1=S
The inhibition of the first is lower: 3.84% for the first, 6.18% for the second.

Going from `O=C(c1cc2sccc2n1Cc1ccc(F)cc1)N1CCc2ccccc21` to `Cc1ccsc1C(=O)N[C@@H](C)c1nnc2ccccn12`, the inhibition rises from -17.1% to -1.93%.

First: Cc1cc(NC(=O)[C@H](C)NC(=O)c2ccco2)ccc1Br
Second: COC(=O)C1=C(N)Oc2cc(C)oc(=O)c2C1c1cccnc1 (stereo not given)
The inhibition of the first is lower: -1.12% for the first, -0.05% for the second.

First: Cc1nc2nc(COc3ccccc3)[nH]n2c(=O)c1C
Second: O=C1NCC(Nc2ccccc2)C(=O)N1 (stereo not given)
The inhibition of the first is higher: 2.74% for the first, 1.2% for the second.

First: CCN1C(=O)CS/C1=N\c1nccs1
Second: COc1ccc(Br)cc1CN(C)C(=O)C1CC(=O)N(C2CCCC2)C1 (stereo not given)
The inhibition of the first is higher: 0.11% for the first, -3.09% for the second.

Compared with `C=CCn1c(=O)n(C)c2c(=O)n(C)c(=O)n(C)c21`, `CCC1CCCCN1C(=O)CSc1nc2c(c(=O)n(C)c(=O)n2C)n1C` (stereo not given) is lower in inhibition: 0.17% for the first, -1.77% for the second.

Compared with `CCC1CCCCN1C(=O)CSc1nc2c(c(=O)n1C)SC(C)C2` (stereo not given), `O=C(Nc1ccccc1C(F)(F)F)N1CCCC1c1cccnc1` (stereo not given) is lower in inhibition: -1.75% for the first, -8.96% for the second.

Going from `CCCC/S(C)=N/S(=O)(=O)c1ccc(C)cc1` (stereo not given) to `C=CC[C@@H](CC(=O)N[C@@H](CO)Cc1ccccc1)C(=O)N[C@H](COC(=O)[C@H](CC=C)CC(=O)OC(C)(C)C)Cc1ccccc1`, the inhibition falls from 3.14% to 2.78%.

First: C=CC[C@@H](CC(=O)N[C@@H](CO)Cc1ccccc1)C(=O)NCCOC(=O)[C@@H](CC=C)CC(=O)OC(C)(C)C
Second: O=C(O)CCCCOn1ccnc1
The inhibition of the first is higher: 2.47% for the first, 1.89% for the second.

Going from `Nc1cc(N2CCCCCC2)c2nonc2c1[N+](=O)[O-]` to `CC(C)c1nc2oc3c(N4CCN(C)CC4)ncnc3c2c2c1CCC2`, the inhibition falls from -10.7% to -17.2%.

Work on `Cc1cc2c(cc1C)NC(c1ccccn1)C1=C(CC(C)(C)CC1=O)N2` (stereo not given) yielded an inhibition of -15%.

With `CC1CCN(S(=O)(=O)c2ccc(S(=O)(=O)NCc3ccco3)cc2)CC1` the inhibition was 10.8% (active).
In the case of `CCOc1ccc(OCC)c(NC(=O)CSc2nnc(Cn3cnc4ccccc43)n2C)c1`, the inhibition is reported as 12.1% (active).
For `Cc1ccc(/C=N/NC(=O)CSc2nc3ccccc3o2)cc1`, the inhibition was 11.3% (active).
In the case of `Cc1nc2ccccc2nc1CC(O)(c1ccccc1)c1ccccc1`, the inhibition is reported as 11.5% (active).
In the case of `Cc1cc(NC(=O)c2ccc(F)cc2)ccc1NC(=O)c1ccco1`, the inhibition is reported as 12.6% (active).
For `O=C(C[C@H]1C(=O)N(c2ccc(F)c(F)c2)C[C@@H]1Cc1ccccc1)Nc1ccccc1`, the inhibition was 12.1% (active).
For `CCC1CCCCN1C(=O)CSc1nc(C)cc(C)n1` (stereo not given), the inhibition was 19.7% (active).
With `C=CC[C@@H](CC(=O)NCCO)C(=O)N[C@H](C)COC(=O)[C@@H](CC=C)CC(=O)OC(C)(C)C` the inhibition was 12.3% (active).
In the case of `O=c1ccc2c(-c3ccccc3S(=O)(=O)O)c3ccc(O)c(O)c3oc-2c1O`, the inhibition is reported as 11.7% (active).
